For eight molecules, composite z-score and z-score results are on record in PubChem BioAssay.

Activity calls are given as the source filed them.

The nature of assay [1]: binders of probe aFSTL3 on microarray, primary screen, stem cell growth factor project, biochemical, small-molecule microarray, fluorescence 635/667 (AID 1064).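 Also: measures binding of the biotinylated anti-FSTL3 antibody to printed compounds.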 As to conditions: higher = more signal.
Assay [2] is described as follows: binders from COS7 lysate, DM2A8 probe, primary screen, torsin A project, cell lysate, small-molecule microarray, fluorescence 635/667 (AID 1065). As to conditions: higher = more signal, COS7 lysate expressing mutant human TOR1A.
A short description of assay [3]: binders of probe aFGF2 on microarray, primary screen, stem cell growth factor project, biochemical, small-molecule microarray, fluorescence 635/667 (AID 1067).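 Also: measures binding of biotinylated aFGF2 protein to printed compounds on slides; z-score merges feature fluorescence and signal-to-noise across triplicate slides.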 As to conditions: higher = more signal.
A short description of assay [4]: binders of probe aFGF10 on microarray, primary screen, stem cell growth factor project, biochemical, small-molecule microarray, fluorescence 635/667 (AID 1071).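 Also: score merges 667 nm spot intensity and signal to noise from triplicate slides.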 As to conditions: higher = more signal.
The target of assay [5] is Neurogenic locus notch homolog protein 2 (Homo sapiens) (UniProt Q04721). Kind of assay: Notch2 binders on small-molecule microarrays, primary screen, biochemical, small-molecule microarray, 635 nm fluorescence, stem cell growth factors (AID 1073). The conditions noted are these: Notch2 binding, higher = more signal.
Assay [6] has as its target Pro-neuregulin-1, membrane-bound isoform (Homo sapiens) (UniProt Q02297). Kind of assay: NRG1 binders on small-molecule microarrays, primary screen, psychiatric disease protein project, biochemical, small-molecule microarray, fluorescence 635/667 (AID 1075).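 Also: score combines 667 nm spot fluorescence with signal to noise.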 The conditions noted are these: NRG1 binding, 635 nm fluorescence, higher = more signal.
Assay [7] deals with Neuregulin-1 EGF-like domain. Nature of the assay: binders of neuregulin-1 EGF-like domain, primary screen, biochemical, small-molecule microarray, 635 nm fluorescence (AID 1081).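 Also: binding of the protein to compounds printed on small-molecule microarray slides.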 The conditions noted are these: small-molecule microarray binding, higher = more signal.
Assay [8] can be described thus: FRG1 promoter luciferase signal modulators, primary screen, FRG1 inhibition for FSHD, cell-based, C2C12 myotubes, firefly/Renilla luciferase, luminescence (AID 1084). As to conditions: higher = more signal, called active from +8 up or from −8 down.
Assay [9] in a line: binders of probe aFST on microarray, primary screen, stem cell growth factor project, biochemical, small-molecule microarray, fluorescence 635/667 (AID 1086).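 Also: score merges 667 nm fluorescence with signal-to-noise of each printed compound spot.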 As to conditions: higher = more signal.
Assay [10] is described as follows: binders of probe aHhip on microarray, primary screen, stem cell growth factor project, biochemical, small-molecule microarray, fluorescence 635/667 (AID 1087).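 Also: score merges spot fluorescence at 667nm with spot signal to noise ratio.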 As to conditions: higher = more signal.

Sequence of Pro-neuregulin-1, membrane-bound isoform (Homo sapiens) (Q02297 whole entry, looked up, the tested form may be a part, canonical isoform): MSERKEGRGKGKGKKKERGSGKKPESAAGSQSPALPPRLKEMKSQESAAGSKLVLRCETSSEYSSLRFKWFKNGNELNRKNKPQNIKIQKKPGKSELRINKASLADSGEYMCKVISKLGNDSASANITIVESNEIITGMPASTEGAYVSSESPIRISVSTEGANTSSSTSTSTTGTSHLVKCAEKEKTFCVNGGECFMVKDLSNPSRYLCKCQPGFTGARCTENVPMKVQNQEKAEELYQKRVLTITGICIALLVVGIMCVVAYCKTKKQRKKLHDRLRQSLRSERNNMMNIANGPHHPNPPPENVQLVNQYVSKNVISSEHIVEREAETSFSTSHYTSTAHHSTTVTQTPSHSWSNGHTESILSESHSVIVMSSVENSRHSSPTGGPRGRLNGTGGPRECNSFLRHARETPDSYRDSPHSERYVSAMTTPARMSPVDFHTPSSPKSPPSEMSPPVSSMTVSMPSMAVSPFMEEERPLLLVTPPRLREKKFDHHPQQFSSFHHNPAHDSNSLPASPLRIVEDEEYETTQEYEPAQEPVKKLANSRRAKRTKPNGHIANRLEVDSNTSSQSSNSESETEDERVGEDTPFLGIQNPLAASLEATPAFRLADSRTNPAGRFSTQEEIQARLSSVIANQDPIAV
Sequence of Neurogenic locus notch homolog protein 2 (Homo sapiens) (Q04721 whole entry, looked up, canonical isoform): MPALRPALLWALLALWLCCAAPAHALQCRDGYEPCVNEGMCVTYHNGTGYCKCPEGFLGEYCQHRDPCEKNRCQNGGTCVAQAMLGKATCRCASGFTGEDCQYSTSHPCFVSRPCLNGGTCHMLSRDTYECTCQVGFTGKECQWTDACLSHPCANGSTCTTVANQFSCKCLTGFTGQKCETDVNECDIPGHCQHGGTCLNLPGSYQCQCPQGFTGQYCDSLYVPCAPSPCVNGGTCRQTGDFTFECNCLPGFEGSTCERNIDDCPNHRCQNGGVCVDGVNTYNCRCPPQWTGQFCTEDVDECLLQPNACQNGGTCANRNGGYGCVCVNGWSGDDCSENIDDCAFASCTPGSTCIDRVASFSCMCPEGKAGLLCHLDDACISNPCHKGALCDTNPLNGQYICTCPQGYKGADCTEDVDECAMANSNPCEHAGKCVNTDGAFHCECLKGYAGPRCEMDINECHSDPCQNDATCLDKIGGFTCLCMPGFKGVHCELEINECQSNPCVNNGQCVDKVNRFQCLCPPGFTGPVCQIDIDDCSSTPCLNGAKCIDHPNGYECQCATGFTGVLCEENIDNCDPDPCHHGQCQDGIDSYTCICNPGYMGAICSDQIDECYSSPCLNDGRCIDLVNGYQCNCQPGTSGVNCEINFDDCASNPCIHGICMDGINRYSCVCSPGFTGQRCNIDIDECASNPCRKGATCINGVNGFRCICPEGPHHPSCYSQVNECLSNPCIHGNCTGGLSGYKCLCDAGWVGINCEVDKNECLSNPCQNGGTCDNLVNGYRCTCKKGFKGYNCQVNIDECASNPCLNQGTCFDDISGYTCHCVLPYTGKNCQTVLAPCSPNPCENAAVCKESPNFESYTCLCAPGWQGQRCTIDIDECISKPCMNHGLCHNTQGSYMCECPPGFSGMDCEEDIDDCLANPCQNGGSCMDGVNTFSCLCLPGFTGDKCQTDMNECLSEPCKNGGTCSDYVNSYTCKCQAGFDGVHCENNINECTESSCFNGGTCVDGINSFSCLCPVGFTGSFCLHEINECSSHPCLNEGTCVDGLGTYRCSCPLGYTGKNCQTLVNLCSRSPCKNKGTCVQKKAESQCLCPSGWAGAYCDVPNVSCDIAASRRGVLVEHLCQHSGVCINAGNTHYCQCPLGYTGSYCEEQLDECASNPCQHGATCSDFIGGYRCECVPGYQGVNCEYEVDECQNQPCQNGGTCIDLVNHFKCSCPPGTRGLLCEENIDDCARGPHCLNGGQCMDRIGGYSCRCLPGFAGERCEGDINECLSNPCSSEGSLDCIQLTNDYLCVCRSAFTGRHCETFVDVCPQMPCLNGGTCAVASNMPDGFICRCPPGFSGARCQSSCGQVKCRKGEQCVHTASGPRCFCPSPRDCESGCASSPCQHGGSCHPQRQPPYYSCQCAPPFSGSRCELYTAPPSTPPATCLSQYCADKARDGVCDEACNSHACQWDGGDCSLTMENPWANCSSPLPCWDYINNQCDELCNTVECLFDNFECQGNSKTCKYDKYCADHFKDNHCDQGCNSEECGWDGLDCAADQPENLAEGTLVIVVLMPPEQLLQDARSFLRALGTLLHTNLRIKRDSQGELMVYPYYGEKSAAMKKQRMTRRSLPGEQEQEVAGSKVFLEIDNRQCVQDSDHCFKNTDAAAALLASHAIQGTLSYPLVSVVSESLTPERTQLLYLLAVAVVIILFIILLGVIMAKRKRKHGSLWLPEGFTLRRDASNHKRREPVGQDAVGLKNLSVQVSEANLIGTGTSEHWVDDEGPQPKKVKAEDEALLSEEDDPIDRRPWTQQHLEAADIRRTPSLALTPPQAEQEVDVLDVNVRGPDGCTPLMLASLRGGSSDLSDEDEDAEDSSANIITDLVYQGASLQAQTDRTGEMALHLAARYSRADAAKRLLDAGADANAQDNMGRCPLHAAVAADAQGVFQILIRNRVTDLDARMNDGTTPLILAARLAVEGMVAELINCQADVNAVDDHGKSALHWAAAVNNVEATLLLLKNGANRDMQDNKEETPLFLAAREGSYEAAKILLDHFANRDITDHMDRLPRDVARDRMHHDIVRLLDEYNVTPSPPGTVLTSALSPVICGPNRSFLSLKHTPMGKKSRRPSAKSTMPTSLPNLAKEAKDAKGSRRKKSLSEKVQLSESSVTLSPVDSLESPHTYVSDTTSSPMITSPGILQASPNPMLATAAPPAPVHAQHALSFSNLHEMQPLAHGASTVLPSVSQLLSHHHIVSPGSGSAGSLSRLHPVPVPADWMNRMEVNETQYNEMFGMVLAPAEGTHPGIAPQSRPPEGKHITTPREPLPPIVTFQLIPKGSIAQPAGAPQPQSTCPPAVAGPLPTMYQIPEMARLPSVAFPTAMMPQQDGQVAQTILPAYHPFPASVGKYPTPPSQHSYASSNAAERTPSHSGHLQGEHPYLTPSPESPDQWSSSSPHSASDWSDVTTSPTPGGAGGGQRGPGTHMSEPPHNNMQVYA

As to `COc1ccc([Si](C)(C)[C@@H]2[C@@H](CC(=O)N3CCC[C@H]3CO)O[C@]3(C(=O)N(Cc4cccc(I)c4)c4ccccc43)[C@H]2C)cc1`, the composite z-score was 0.07 in [1]; 1.29 in assay [2]; -0.137 in assay [3]; 0.192 in [4]; 1.08 in [5]; 0.916 in [6]. Further, the figures for the composite z-score in assay [7], in assay [9] and in [10] were 1.17, 0.453 and -0.0994, respectively. For the same molecule, the z-score in [8] is -1.06 (inactive).
Take `NCCCCCCNC(=O)[C@H]1C[C@H]2C(=O)N[C@@H](Cc3ccccc3)C(=O)N2[C@H]1c1cccc(OCCO)c1`: the composite z-score in [1] was 0.135; in assay [2], 0.537; in assay [3] it was 0.0227; in [4], 0.534; in [5], 0.427; in assay [6] it was 1.7. Besides, the results for the composite z-score in assay [7], in [9] and in [10] were 0.922, 0.482 and -0.0346, respectively. In addition, in [8], the z-score is 1.7 (inactive).
On to `C=CC[C@@]1(C(=O)N2CCCCC2)N=C(c2ccc(OCCCO)cc2)O[C@@H]1c1ccccc1N=[N+]=[N-]`, for which the composite z-score in assay [1] is 0.292; in [2] it was -0.0912; in assay [3], -0.0198; in assay [4], 0.555; in assay [5] it was 1.55; in assay [6], 1.4. The composite z-score is 1.23 in [7], 0.833 in assay [9] and -0.0618 in assay [10]. Besides, the z-score in assay [8] was -0.546 (inactive).
`O=c1cccc(-c2ccccc2Cl)o1`: the composite z-score in [1] was -0.152; in [2] it was -0.201; in [3], -0.0621; in assay [4], 0.366; in assay [5], 0.772; in [6] it was -0.234. In addition, the composite z-score in assay [7] is 0.311; in assay [9], 0.241; in [10], -0.0047. Further, the z-score in [8] is 1.17 (inactive).
For `CO[C@H]1O[C@H](CO)[C@@H](OC(=O)Nc2ccc(Br)cc2)[C@@H]2OC(=O)[C@H](Cc3cccc(Br)c3)C/C=C/C[C@@H](Cc3cccc(Br)c3)C(=O)O[C@@H]12`, the composite z-score is -0.0675 in [1]; -0.0034 in [2]; -0.135 in [3]; 0.0489 in assay [4]; 0.0333 in [5]; 0.72 in assay [6]. The figures for the composite z-score in [7], in assay [9] and in [10] were 1.05, 0.388 and 0.315, respectively. Further, the z-score in assay [8] was 1.3 (inactive).
On to `COCCOC(=O)N1C(=O)[C@@]2(c3cc(C#CC4=CCCCC4)ccc31)[C@H](c1ccc(OCCO)cc1)N1[C@H](c3ccccc3)[C@H](c3ccccc3)OC(=O)[C@H]1[C@@H]2C(=O)N1CCc2cc(OC)c(OC)cc2C1`, for which the composite z-score in assay [1] was -0.16; in assay [2], 0.36; in assay [3] it was -0.0242; in assay [4], 0.666; in assay [5], 1.43; in assay [6], 0.395. Further, the composite z-score in assay [7] is 1.15; in assay [9] it was 0.596; in assay [10] it was -0.0994. The z-score in assay [8] was -0.211 (inactive).
For the molecule `O=C1NC(=O)C2C1C=CC(C(O)c1ccc(-c3ccccc3)s1)N2Nc1ccc(Cl)cc1Cl` (stereo not given), the composite z-score turned out to be 0.0065 in assay [1]; 0.285 in assay [2]; 0.107 in [3]; 0.297 in [4]; 1.21 in [5]; 1.48 in assay [6]. Moreover, the composite z-score is 0.706 in [7], 1.16 in [9] and -0.0645 in [10]. Besides, the z-score in assay [8] was 2.38 (inactive).
`C[C@H]1C2[C@H](Cc3ccccc3)NC(=O)[C@]23C(=O)NCC(=O)N2CCC[C@H]2C(=O)NC/C=C/CCC/C=C/C3[C@@H]2O[C@]12C` (stereo not given in full): the composite z-score in [1] is -0.106; in [2], -0.511; in assay [3] it was -0.191; in assay [4], -0.261; in assay [5] it was -0.754; in assay [6], -0.0754. The composite z-score in assay [7] is -0.125; in assay [9] it was -0.653; in assay [10], -0.249. For the same molecule, in [8], the z-score was -0.111 (inactive).
